Measured values as given in PubChem BioAssay (NCATS).
Results filed as inconclusive are left out. A number with no mark means an inactive call. Activity calls are given as the source filed them. The call rests on the fitted dose curve; in most records, active means well fitted inhibition curve with a large enough effect; inconclusive means small, poorly fitted or top-dose-only effect; inactive means no such curve, though single readings can be large or run the other way.

assay: NS1 protein of Zika virus - qHTS assay to identify small molecule inhibitors in human HEK 293 cells (AID 1347053); conditions: HEK293 ZIKV MR766 infection, NS1 TR-FRET, 24 h; series mostly up to 46.1 µM; activity change, negative = inhibition: at the top concentration;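 further: plate controls were infected untreated cells for no effect and uninfected cells for full effect; nearly all actives have a fitted effect of over 55% in size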
Excerpt: National Center for Advancing Translational Sciences [NCATS]
Johns Hopkins University School of Medicine
The non-structural 1 (NS1) protein of zika virus is known to associate with the viral replication complex. This cell-based TR-FRET ZIKV NS-1 assay measures the increased NS-1 protein in human HEK 293 cells after a 24-hour Zika virus infection by a TR-FRET assay readout. A decrease in the Time-resolved fluorescence energy transfer (TR-FRET) signal in this assay by small molecule treatment indicates an inhibitory effect of the small molecule on the expression of Zika virus NS1 correlating with Zika virus replication.
HEK 293 cells were cultured in EMEM (ATCC, Cat. # 30-2003) medium with 10% fetal bovine serum (GE healthcare Life Sciences, Cat. # SH30071.03), and 1% Pen/Strep (Gibco, Cat. # 15140-122). Cells were seeded in the assay plate and incubated at 37 C with 5% CO2 for 20 hours. Compounds were added to cells and incubated for one hour before addition of ZIKV MR766 strain solution to cells (MOI = 0.5). After an incubation at 37 C for 24 hours, the reagent mixture of TR-FRET ZIKV NS1 assay using two anti-ZIKV NS1 antibodies was added to assay plates. The TR-FRET signals in assay plates were measured using an Envision plate reader (PerkinElmer). Data were normalized by using the cell-containing wells without ZIKV as a negative control (0% NS-1) and wells containing ZIKV infected cells as a positive control (100% NS-1 level).

Row | Structure (SMILES) | outcome | activity change, negative = inhibition [%]
1 | C=CCc1ccccc1OCC(O)CNC(C)C (stereo not given) | inactive | 
2 | O=C(CCCN1CCC(O)(c2cccc(C(F)(F)F)c2)CC1)c1ccc(F)cc1 | inactive | 
3 | CC(=O)Oc1cc(C(C)C)c(OCCN(C)C)cc1C | inactive | 
4 | C#CCN(C)CCCOc1ccc(Cl)cc1Cl | inactive | 
5 | CN(C(=O)CCCOc1ccc2[nH]c(=O)ccc2c1)C1CCCCC1 | inactive | 
6 | CN(C)CCOC(=O)COc1ccc(Cl)cc1 | inactive | 
7 | CCc1c(C)[nH]c2c1C(=O)C(CN1CCOCC1)CC2 (stereo not given) | inactive | 
8 | CCOC(=O)C1=C(C)NC(C)=C(C(=O)OC)C1c1cccc(Cl)c1Cl (stereo not given) | inactive | 
9 | CC(C)COCC(CN(Cc1ccccc1)c1ccccc1)N1CCCC1 (stereo not given) |  | 5.42
10 | C[C@]12CCC(=O)C=C1CC[C@@H]1[C@@H]2C(=O)C[C@@]2(C)[C@H]1CC[C@]2(O)C(=O)CO | inactive | 
11 | C[C@]12CCC(=O)C=C1CC[C@@H]1[C@@H]2CC[C@@]2(C)[C@H]1CC[C@]2(O)C(=O)CO | inactive | 
12 | CC(C)NNC(=O)c1ccncc1 | inactive | 
13 | NC(=O)c1ncn([C@@H]2O[C@H](CO)[C@@H](O)[C@H]2O)c1O | inactive | 
14 | NCCCNCCSP(=O)(O)O | inactive | 
15 | NS(=O)(=O)c1cc2c(cc1Cl)NC(C1CC3C=CC1C3)NS2(=O)=O (stereo not given) | inactive | 
16 | O=C1CC2(CCCC2)CC(=O)N1CCCCN1CCN(c2ncccn2)CC1 | inactive | 
17 | CC(C)NCC(O)c1cc(O)cc(O)c1 (stereo not given) | inactive | 
18 | CCn1ccnc1CC1COc2ccccc2O1 (stereo not given) | inactive | 
19 | CCN(CC)CCCN(c1ccccc1)C1Cc2ccccc2C1 | inactive | 
20 | COc1ccc(CCN(C)CCCC(C#N)(c2cc(OC)c(OC)c(OC)c2)C(C)C)cc1OC (stereo not given) | inactive | 

Row | Structure (SMILES) | outcome | activity change, negative = inhibition [%]
21 | Cc1scc2c1N(C(=O)CN1CCN(C)CC1)c1ccccc1NC2=O | inactive | 
22 | CN(C)CCCN1c2ccccc2Sc2ccccc21 | inactive | 
23 | COc1ccc2c(c1OC)C(=O)O[C@@H]2[C@H]1c2c(cc3c(c2OC)OCO3)CCN1C | inactive | 
24 | CN(C)CC[C@@H](c1ccc(Br)cc1)c1ccccn1 | inactive | 
25 | COC(=O)[C@H]1[C@H]2C[C@@H]3c4[nH]c5cc(OC)ccc5c4CCN3C[C@H]2C[C@@H](OC(=O)c2cc(OC)c(OC)c(OC)c2)[C@@H]1OC | inactive | 
26 | O=C1NCN(c2ccccc2)C12CCN(CCCC(c1ccc(F)cc1)c1ccc(F)cc1)CC2 |  | 17.8
27 | CCc1cccc(N(C)C(N)=Nc2cccc3ccccc23)c1 | inactive | 
28 | CCn1cc(C(=O)O)c(=O)c2cc3c(cc21)OCO3 | inactive | 
29 | CCCNC(C)C(=O)Nc1ccccc1C (stereo not given) | inactive | 
30 | Cc1ccc(S(=O)(=O)NC(=O)NN2CCCCCC2)cc1 | inactive | 
31 | CN/C(=C\[N+](=O)[O-])NCCSCc1ccc(CN(C)C)o1 | inactive | 
32 | CN(C)C(=O)Oc1ccc[n+](C)c1 | inactive | 
33 | CN1CCN(C2=Nc3ccccc3Oc3ccc(Cl)cc32)CC1 | inactive | 
34 | COc1ccc(CN(CCN(C)C)c2ccccn2)cc1 | inactive | 
35 | COC(=O)C1=C(C)NC(C)=C(C(=O)OCCN(C)Cc2ccccc2)C1c1cccc([N+](=O)[O-])c1 (stereo not given) |  | 11.3
36 | N[C@@H](COP(=O)(O)O)C(=O)O | inactive | 
37 | NC(=O)N1c2ccccc2C=Cc2ccccc21 | inactive | 
38 | CCn1nc(C(=O)O)c(=O)c2cc3c(cc21)OCO3 | inactive | 
39 | CCCCNc1c(C(=O)OCC)c(C)nc2c1cnn2CC | inactive | 
40 | CCN(CC)CCNC(=O)c1ccc(NC(C)=O)cc1 | inactive | 
